Results: PubChem BioAssay AID1159580 (chemical genetic matrix, 2015)
Where “and” joins values, the source holds several entries; their conditions need not be identical. Equal entries are not always repeated. Screen size: about 5,500 compounds; about 2,000 (36%) were called active. Not shown: some 18% with an inconclusive outcome. No stated cut-off is given here; in the data, active means normalized growth mostly below about 0.91 (no sharp cut-off); inconclusive means no clear call, values can overlap the other calls; inactive means mostly above about 0.92. Some of the results follow.

Assay: chemical genetic growth profiling, strain panel (AID 1159580);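 further: tested at 20 µM; growth read once vehicle control cultures reached saturation at 30 °C; 1 = growth at the plate median or of vehicle wells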
Details: S. cerevisiae deletion strains, growth OD

Measured: normalized growth

CN(C)c1ccc(C(=C2C=CC(=[N+](C)C)C=C2)c2ccc(N(C)C)cc2)cc1
0.364 (active) and 1.08 (inactive): locus YHR030C, strain SLT2, stronger effect = lower value
active: locus YAL013W, strain DEP1, stronger effect = lower value 0.362 | locus YAL021C, strain ccr4, stronger effect = lower value 0.479 | locus YAL026C, strain drs2, stronger effect = lower value 0.563 | locus YAL030W, strain snc1, stronger effect = lower value 0.453 | locus YBL061C, strain skt5, stronger effect = lower value 0.535 | locus YBR009C, strain hhf1, stronger effect = lower value 0.486 | locus YBR021W, strain FUR4, stronger effect = lower value 0.603 | locus YBR023C, strain chs3, stronger effect = lower value 0.506 | locus YBR171W, strain sec66, stronger effect = lower value 0.717 | locus YBR229C, strain ROT2, stronger effect = lower value 0.353 | locus YBR231C, strain swc5, stronger effect = lower value 0.551 | locus YBR279W, strain paf1, stronger effect = lower value 0.463 | locus YCL011C, strain gbp2, stronger effect = lower value 0.524 | locus YCL016C, strain dcc1, stronger effect = lower value 0.473 | locus YCL029C, strain bik1, stronger effect = lower value 0.507 | locus YCL069W, strain vba3, stronger effect = lower value 0.57 | locus YCR088W, strain abp1, stronger effect = lower value 0.563 | locus YDL005C, strain med2, stronger effect = lower value 0.67 | locus YDL035C, strain GPR1, stronger effect = lower value 0.317 | locus YDL040C, strain nat1, stronger effect = lower value 0.48 | locus YDL074C, strain BRE1, stronger effect = lower value 0.492 | locus YDL101C, strain DUN1, stronger effect = lower value 0.397 | locus YDL185W, strain tfp1, stronger effect = lower value 0.433 | locus YDL192W, strain arf1, stronger effect = lower value 0.462 | locus YDR001C, strain nth1, stronger effect = lower value 0.562 | locus YDR069C, strain doa4, stronger effect = lower value 0.61 | locus YDR101C, strain arx1, stronger effect = lower value 0.486 | locus YDR137W, strain rgp1, stronger effect = lower value 0.77 | locus YDR159W, strain sac3, stronger effect = lower value 0.75 | locus YDR162C, strain NBP2, stronger effect = lower value 0.316 | locus YDR297W, strain sur2, stronger effect = lower value 0.537 | locus YDR318W, strain mcm21, stronger effect = lower value 0.487 | locus YDR334W, strain swr1, stronger effect = lower value 0.578 | locus YDR335W, strain msn5, stronger effect = lower value 0.577 | locus YDR388W, stronger effect = lower value 0.435 | locus YDR392W, strain spt3, stronger effect = lower value 0.658 | locus YDR502C, strain sam2, stronger effect = lower value 0.534 | locus YEL003W, strain gim4, stronger effect = lower value 0.547 | locus YEL037C, strain rad23, stronger effect = lower value 0.565 | locus YEL061C, strain CIN8 (second series), stronger effect = lower value 0.569 | locus YEL061C, strain CIN8, stronger effect = lower value 0.347 | locus YER015W, strain faa2, stronger effect = lower value 0.574 | locus YER016W, strain bim1, stronger effect = lower value 0.494 | locus YER110C, stronger effect = lower value 0.586 | locus YER111C, strain swi4, stronger effect = lower value 0.744 | locus YER155C, strain BEM2 (second series), stronger effect = lower value 0.826 | locus YER155C, strain BEM2, stronger effect = lower value 0.411 | locus YER167W, strain BCK2, stronger effect = lower value 0.334 | locus YFR010W, strain ubp6, stronger effect = lower value 0.614 | locus YGL078C, strain dbp3, stronger effect = lower value 0.493 | locus YGL086W, strain mad1, stronger effect = lower value 0.406 | locus YGL167C, strain pmr1, stronger effect = lower value 0.59 | locus YGL173C, strain kem1, stronger effect = lower value 0.637 | locus YGL227W, strain vid30, stronger effect = lower value 0.561 | locus YGL240W, strain doc1, stronger effect = lower value 0.618 | locus YGL248W, strain PDE1, stronger effect = lower value 0.345 | locus YGL253W, strain hxk2, stronger effect = lower value 0.465 | locus YGR078C, strain PAC10, stronger effect = lower value 0.321 | locus YGR135W, strain pre9, stronger effect = lower value 0.509 | locus YGR229C, strain SMI1, stronger effect = lower value 0.363 | locus YGR252W, strain gcn5, stronger effect = lower value 1.33 [resistant] | locus YHR013C, strain ard1, stronger effect = lower value 0.747 | locus YHR027C, strain rpn1, stronger effect = lower value 0.525 | locus YHR079C, strain IRE1 (second series), stronger effect = lower value 0.476 | locus YHR079C, strain IRE1, stronger effect = lower value 1.26 [resistant] | locus YHR094C, strain hxt1, stronger effect = lower value 0.455 | locus YHR129C, strain ARP1, stronger effect = lower value 0.366 | locus YHR142W, strain chs7, stronger effect = lower value 0.638 | locus YHR200W, strain rpn10, stronger effect = lower value 0.459 | locus YIL066C, strain RNR3, stronger effect = lower value 0.346 | locus YIL073C, strain SPO22, stronger effect = lower value 0.67 | locus YIL125W, strain kgd1, stronger effect = lower value 0.505 | locus YIR030C, strain dcg1, stronger effect = lower value 0.493 | locus YJL092W, strain hpr5, stronger effect = lower value 0.548 | locus YJL095W, strain BCK1 (second series), stronger effect = lower value 0.525 | locus YJL115W, strain asf1, stronger effect = lower value 0.651 | locus YJL129C, strain trk1, stronger effect = lower value 0.795 | locus YJL134W, strain LCB3, stronger effect = lower value 0.349 | locus YJL154C, strain vps35, stronger effect = lower value 0.551 | locus YJL164C, strain tpk1, stronger effect = lower value 0.548 | locus YJL166W, strain qcr8, stronger effect = lower value 0.478 | locus YJL168C, strain set2, stronger effect = lower value 0.448 | locus YJL187C, strain SWE1 (second series), stronger effect = lower value 0.333 | locus YJL187C, strain SWE1, stronger effect = lower value 0.521 | locus YJR043C, strain POL32, stronger effect = lower value 0.373 | locus YJR066W, strain TOR1, stronger effect = lower value 0.0572 | locus YKL009W, strain mrt4, stronger effect = lower value 0.538 | locus YKL068W, stronger effect = lower value 0.431 | locus YKL085W, strain MDH1 (second series), stronger effect = lower value 0.429 | locus YKL085W, strain MDH1, stronger effect = lower value 0.429 | locus YKL160W, strain elf1, stronger effect = lower value 0.44 | locus YKR001C, strain vps1, stronger effect = lower value 0.514 | locus YKR026C, strain gcn3, stronger effect = lower value 0.573 | locus YKR091W, strain srl3, stronger effect = lower value 0.536 | locus YLL001W, strain dnm1, stronger effect = lower value 0.605 | locus YLL026W, stronger effect = lower value 0.536 | locus YLL041C, strain sdh2, stronger effect = lower value 0.468 | locus YLR027C, strain aat2, stronger effect = lower value 0.449 | locus YLR058C, strain SHM2, stronger effect = lower value 0.364 | locus YLR102C, strain apc9, stronger effect = lower value 0.449 | locus YLR113W, strain HOG1, stronger effect = lower value 1.5 [resistant] | locus YLR221C, strain rsa3, stronger effect = lower value 0.457 | locus YLR258W, strain gsy2, stronger effect = lower value 0.527 | locus YLR262C, strain YPT6 (second series), stronger effect = lower value 0.65 | locus YLR268W, strain sec22, stronger effect = lower value 0.553 | locus YLR320W, strain mms22, stronger effect = lower value 0.558 | locus YLR330W, strain CHS5, stronger effect = lower value 0.355 | locus YLR342W, strain FKS1 (second series), stronger effect = lower value 0.388 | locus YLR342W, strain FKS1, stronger effect = lower value 0.499 | locus YLR370C, strain arc18, stronger effect = lower value 0.564 | locus YLR371W, strain rom2, stronger effect = lower value 0.489 | locus YLR384C, strain iki3, stronger effect = lower value 0.486 | locus YLR418C, strain cdc73, stronger effect = lower value 0.769 | locus YML016C, strain PPZ1, stronger effect = lower value 0.345 | locus YML032C, strain rad52, stronger effect = lower value 0.583 | locus YML120C, strain ndi1, stronger effect = lower value 0.554 | locus YML124C, strain tub3, stronger effect = lower value 0.48 | locus YMR058W, strain fet3, stronger effect = lower value 0.59 | locus YMR078C, strain ctf18, stronger effect = lower value 0.546 | locus YMR125W, strain sto1, stronger effect = lower value 0.617 | locus YMR129W, stronger effect = lower value 0.505 | locus YMR205C, strain PFK2, stronger effect = lower value 0.688 | locus YMR223W, strain ubp8, stronger effect = lower value 0.524 | locus YMR231W, strain pep5, stronger effect = lower value 0.558 | locus YMR307W, strain GAS1, stronger effect = lower value 0.562 | locus YNL067W, strain RPL9B, stronger effect = lower value 0.315 | locus YNL071W, strain lat1, stronger effect = lower value 0.573 | locus YNL183C, strain NPR1, stronger effect = lower value -0.00369 | locus YNL209W, strain ssb2, stronger effect = lower value 0.435 | locus YNL233W, strain BNI4, stronger effect = lower value 0.338 | locus YNL248C, strain rpa49, stronger effect = lower value 0.6 | locus YNL250W, strain rad50, stronger effect = lower value 0.597 | locus YNL271C, strain bni1, stronger effect = lower value 0.458 | locus YNL298W, strain CLA4, stronger effect = lower value 0.511 | locus YNL307C, strain MCK1, stronger effect = lower value 0.521 | locus YNL322C, strain KRE1 (second series), stronger effect = lower value 0.626 | locus YNL322C, strain KRE1, stronger effect = lower value 0.318 | locus YNR049C, strain mso1, stronger effect = lower value 0.547 | locus YNR052C, strain pop2, stronger effect = lower value 0.497 | locus YOL147C, strain pex11, stronger effect = lower value 0.501 | locus YOR001W, strain rrp6, stronger effect = lower value 0.55 | locus YOR061W, strain CKA2, stronger effect = lower value 0.335 | locus YOR069W, strain VPS5, stronger effect = lower value 0.33 | locus YOR070C, strain gyp1, stronger effect = lower value 0.466 | locus YOR080W, strain dia2, stronger effect = lower value 0.569 | locus YOR083W, strain WHI5, stronger effect = lower value 0.547 | locus YOR106W, strain vam3, stronger effect = lower value 0.505 | locus YOR136W, strain idh2, stronger effect = lower value 0.549 | locus YOR144C, strain elg1, stronger effect = lower value 0.483 | locus YOR184W, strain ser1, stronger effect = lower value 0.604 | locus YOR231W, strain MKK1, stronger effect = lower value 1.28 [resistant] | locus YOR265W, strain rbl2, stronger effect = lower value 0.469 | locus YOR270C, strain vph1, stronger effect = lower value 0.762 | locus YOR290C, strain snf2, stronger effect = lower value 0.636 | locus YOR316C, strain cot1, stronger effect = lower value 0.454 | locus YPL051W, strain arl3, stronger effect = lower value 0.488 | locus YPL055C, strain LGE1, stronger effect = lower value 0.408 | locus YPL078C, strain atp4, stronger effect = lower value 0.643 | locus YPL106C, strain sse1, stronger effect = lower value 0.77 | locus YPL240C, strain hsp82, stronger effect = lower value 0.466 | locus YPL241C, strain CIN2, stronger effect = lower value 0.316 | locus YPL256C, strain CLN2, stronger effect = lower value 1.48 [resistant] | locus YPR119W, strain clb2, stronger effect = lower value 0.472 | locus YPR141C, strain kar3, stronger effect = lower value 0.559 | locus YPR163C, strain tif3, stronger effect = lower value 0.517 | locus YPR167C, strain met16, stronger effect = lower value 0.49 | strain wtn01, stronger effect = lower value 0.535
inactive: locus YDR195W, strain ref2 1.06 | locus YLR039C, strain RIC1, stronger effect = lower value 0.713 | locus YLR262C, strain YPT6, stronger effect = lower value 0.753 | locus YLR357W, strain rsc2, stronger effect = lower value 1.04 | locus YOL012C, strain htz1 1.5
0.406 (active) and 1.08 (inactive): locus YJL095W, strain BCK1, stronger effect = lower value
